Test systems include HCT-15 colon; SNB-75 CNS; SNB-19 CNS; U251 CNS; PC-3 prostate; SK-MEL-5 melanoma; UACC-62 melanoma; LOX IMVI melanoma; SK-MEL-28 melanoma; SK-MEL-2 melanoma; SN12C renal; UO-31 renal; TK-10 renal; ACHN renal; CAKI-1 renal; A498 renal; CCRF-CEM leukemia; EKVX NSCLC; MOLT-4 leukemia.
What all share (test): NCI-60 one-dose screen, 48 h (100 = growth as untreated, 0 = no growth, -100 = all killed)
Common to all, as to details: 10 µM unless noted

We go through eight compounds from PubChem BioAssay (NCI).

About 83,000 compounds went through this panel and 20% of them were active in at least one assay; those are over-represented in the sample as a whole.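 How to read the values: 0–100, growth inhibition (40 = 60% inhibited); 0, no net growth; -100 to 0, cell death (-40 = 40% of starting cells died; -100 = all dead).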 Values without a mark were called inactive. Calls of active or inactive are those of the source. The calls were made as follows: active = growth percent below 10; inactive = the rest.

For the compound `Cc1sc(N=Nc2ccc(N(C)C)cc2)[n+]([O-])c1C`, the growth is 100% in the assay on HCT-15 colon; 82.5% in the assay on SNB-75 CNS; 99.5% in the assay on SNB-19 CNS; 99% in the assay with U251 CNS; 95.2% with PC-3 prostate; 99% in the assay on SK-MEL-5 melanoma. For the same compound, the growth with UACC-62 melanoma was 99.2%; in the assay with LOX IMVI melanoma, 102%; with SK-MEL-28 melanoma it was 102%; in the assay on SK-MEL-2 melanoma it was 114%; in the assay with SN12C renal, 96.7%; in the assay on UO-31 renal it was 82.4%. The growth was 104% with TK-10 renal; 104% with ACHN renal; 110% in the assay with CAKI-1 renal; 88.1% with A498 renal; 104% in the assay on CCRF-CEM leukemia.
As to `Nc1nc(Cl)c2c(ncn2Cc2ccc(CCl)cc2)n1`, the growth with HCT-15 colon is 84.9%; in the assay on SNB-75 CNS, 100%; with SNB-19 CNS, 93.2%; in the assay with U251 CNS, 81.4%; with PC-3 prostate, 77.6%; in the assay with SK-MEL-5 melanoma it was 70.3%. Further, the growth was 78.4% with UACC-62 melanoma; 69.7% in the assay on LOX IMVI melanoma; 101% with SK-MEL-28 melanoma; 98.6% with SK-MEL-2 melanoma; 103% with EKVX NSCLC; 93.4% in the assay on SN12C renal. In addition, the growth with UO-31 renal was 70.5%; in the assay on TK-10 renal it was 78.9%; in the assay with ACHN renal, 83.3%; in the assay with CAKI-1 renal it was 102%; in the assay with A498 renal, 97.3%; in the assay with CCRF-CEM leukemia, 1.58% (active). For the same compound, the growth in the assay with MOLT-4 leukemia is 103%.
As to `COc1cc(Cn2c(SCC(=O)Nc3ccc(Cl)cc3)nc3ccccc3c2=O)cc(OC)c1OC`, the growth in the assay on HCT-15 colon was 72.8%; with SNB-75 CNS it was 27.1%; in the assay on SNB-19 CNS, 63.9%; in the assay on U251 CNS, 75.4%; in the assay with PC-3 prostate, 65.9%; with SK-MEL-5 melanoma it was 49.8%. Further, the growth is 63.3% in the assay on UACC-62 melanoma; 56.1% in the assay with LOX IMVI melanoma; 83.7% in the assay with SK-MEL-28 melanoma; 81% in the assay on SK-MEL-2 melanoma; 71.2% with SN12C renal; 17.7% in the assay on UO-31 renal. For the same compound, the growth with TK-10 renal is 67.8%; in the assay with ACHN renal, 18.9%; with CAKI-1 renal, 71.1%; in the assay on A498 renal it was 41.4%; with CCRF-CEM leukemia it was 83.1%; in the assay on MOLT-4 leukemia, 46.4%.
`O=[N+]([O-])c1cccc(-c2cc(-c3cc(Br)ccc3O)[nH]n2)c1`: the growth in the assay with HCT-15 colon is 15.6%; in the assay on SNB-75 CNS, 38.8%; in the assay on SNB-19 CNS, 25.4%; in the assay on U251 CNS, 17.9%; with PC-3 prostate, 13%; in the assay on SK-MEL-5 melanoma it was 6.28% (active). Further, the growth in the assay on UACC-62 melanoma is 15.2%; in the assay on LOX IMVI melanoma, 6.51% (active); with SK-MEL-28 melanoma, 42.1%; in the assay on SK-MEL-2 melanoma, 24%; with EKVX NSCLC it was 18.1%; in the assay on SN12C renal, 24.8%. In addition, the growth was 20.1% with UO-31 renal; 12.5% in the assay on TK-10 renal; 10.2% with ACHN renal; 40.5% with CAKI-1 renal; 40% in the assay on A498 renal; 8.04% (active) with CCRF-CEM leukemia. The growth in the assay on MOLT-4 leukemia was 4.68% (active).
Regarding `Cc1cc2c(c(=O)o1)C(c1ccc(OC(=O)N3CCOCC3)cc1)C(C#N)=C(N)O2` (stereo not drawn), the growth was 101% in the assay on HCT-15 colon; 95.6% in the assay on SNB-75 CNS; 101% in the assay with SNB-19 CNS; 100% in the assay with U251 CNS; 103% with PC-3 prostate; 103% in the assay on SK-MEL-5 melanoma. For the same compound, the growth with UACC-62 melanoma was 108%; in the assay on LOX IMVI melanoma, 96.4%; in the assay with SK-MEL-28 melanoma, 110%; in the assay on SK-MEL-2 melanoma, 91.3%; in the assay on SN12C renal, 108%; in the assay with UO-31 renal, 90.2%. The growth is 95.6% in the assay with TK-10 renal; 102% in the assay on ACHN renal; 95.2% in the assay with CAKI-1 renal; 106% with A498 renal; 111% in the assay with CCRF-CEM leukemia; 98.3% with MOLT-4 leukemia.
For `CCN1C(=O)N(CC)C2C1NN=c1s/c(=C3\C(=O)N(C4CCCC4)c4ccccc43)c(=O)n12` (stereo not drawn), the growth in the assay with HCT-15 colon was 15.8%; in the assay on SNB-75 CNS, -21.9% (active); with SNB-19 CNS, 34.9%; in the assay with U251 CNS, 18.3%; with PC-3 prostate, 25.3%; in the assay on SK-MEL-5 melanoma, 12.7%. Further, the growth in the assay with UACC-62 melanoma was 34.9%; in the assay on LOX IMVI melanoma, 30.3%; with SK-MEL-28 melanoma it was 57.9%; with SK-MEL-2 melanoma, 41.3%; in the assay on EKVX NSCLC, 56.1%; in the assay on SN12C renal it was 31.6%. Also, the growth in the assay with UO-31 renal is 37.2%; with TK-10 renal it was 24.4%; with ACHN renal, 31.9%; in the assay on CAKI-1 renal it was 32.1%; with A498 renal it was -25.9% (active); in the assay on MOLT-4 leukemia it was 7.37% (active).
`NS(=O)(=O)c1ccc(NCC(=O)Nc2ccc(-c3nc4ccccc4s3)cc2)cc1`: the growth in the assay with HCT-15 colon is 46.6%; with SNB-75 CNS, 69.5%; with SNB-19 CNS, 74.3%; in the assay on U251 CNS, 71.3%; with PC-3 prostate, 64.7%; in the assay with SK-MEL-5 melanoma it was 71.3%. The growth is 38% in the assay with UACC-62 melanoma; 13.1% in the assay with LOX IMVI melanoma; 87.8% with SK-MEL-2 melanoma; 47.8% with SN12C renal; 74.4% with UO-31 renal; 106% in the assay on TK-10 renal. The growth in the assay with ACHN renal is 105%; in the assay with CAKI-1 renal it was 92.9%; in the assay on CCRF-CEM leukemia, 6.24% (active); in the assay with MOLT-4 leukemia, 6.23% (active).
Turning to `C=C1C(=O)O[C@H]2[C@H]1CC/C(COC(=O)NCCc1cccc(OC)c1)=C\CC[C@@]1(C)O[C@@H]21`, the growth with HCT-15 colon was 5.34% (active); in the assay on SNB-75 CNS, 76.1%; in the assay on SNB-19 CNS, 56.9%; with U251 CNS, 66%; in the assay with SK-MEL-5 melanoma, 87.6%; in the assay with UACC-62 melanoma, 22.8%. Also, the growth was 3% (active) in the assay on LOX IMVI melanoma; 46.7% in the assay with SK-MEL-28 melanoma; 68.5% in the assay on SK-MEL-2 melanoma; 68.3% in the assay with EKVX NSCLC; 42.6% with SN12C renal; 32% with UO-31 renal. The growth was 24.9% with TK-10 renal; -9.71% (active) in the assay on ACHN renal; 8.84% (active) in the assay with CAKI-1 renal; 82.4% with A498 renal; 4.38% (active) in the assay on CCRF-CEM leukemia; 11.5% in the assay on MOLT-4 leukemia.
